# Assay outcomes from PubChem BioAssay.
# Shown is part of a subset that was picked to be rich in hits.
# CD40 NFkB inh = CD40 pathway inhibition in BL2 cells | BL2 NF-kB luciferase reporter, CD40L-induced, 4 h | actives 0.94% (n = 83,000) | AID 1053188 | inhibition, % at 10 µM;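 active means mean inhibition of at least 50% with a set share of replicates also reaching that level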;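 further: 0% = neutral control wells and 100% = IKK inhibitor VII at 50 µM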
# The depositor's hits bear a star; [ ] = dose if it differs, or a comment.
SMILES,CD40 NFkB inh
Cc1cc(C(=O)COC(=O)c2ccc(Br)o2)c(C)n1C,-7.4
CC1CCN(C(=O)CCCC(=O)O)CC1,2.0
COc1ccccc1NC(=O)N(C)C[C@@H]1OCc2ccccc2-c2c(n(C)c3ccccc23)C(=O)N([C@H](C)CO)C[C@H]1C,5.6
COc1ccc(CCNC(=O)COC(=O)c2cccs2)cc1,1.4
Cc1c(CCOC(=O)CC23CC4CC(CC(C)(C4)C2)C3)sc[n+]1CC(=O)c1ccccc1,69.7*
Cc1cccc(C(=O)NCC(=O)NCC(c2ccco2)N2CCCCC2)c1 (centres undefined),5.2
CC(=O)N(CCC(Cc1ccccc1)c1ccc2c(c1)OCO2)Cc1ccc(Cl)cc1 (centres undefined),2.7
CCC(C)n1c(SCC(=O)Nc2ccc3[nH]c(=O)[nH]c3c2)nc2ccccc2c1=O (centres undefined),4.7
Cc1ccc2nc(SCC(=O)Nc3ccc(Br)cc3)nc(=O)n2c1,-18.9
CCCNC(=O)N1[C@H](CO)[C@H](c2ccccc2)[C@@H]1CNC(=O)c1cccc(F)c1,2.7
COC(=O)C12OCC34C(CC5C(C)=C(O)C(=O)CC5(C)C3C(O)C1O)OC(=O)C(OC(=O)C=C(C)C)C24 (centres undefined),103.1*
COc1cccc(-c2ccc3c(c2)O[C@@H](CN(C)C(=O)C2CCCCC2)[C@@H](C)CN([C@@H](C)CO)S3(=O)=O)c1,23.9[25 µM]
CCNc1nnc(SCC(=O)c2cc(C)n(C3CC3)c2C)s1,-10.6
O=C(Nc1cccc2ccccc12)N1CCCN(c2c(Cl)cncc2Cl)CC1,3.5
COc1ccccc1S(=O)(=O)N1CCN(S(=O)(=O)c2cccs2)CC1,-3.2
c1ccc(CCCCc2ccncc2)cc1,7.2
COc1ccc(C2NC(C(=O)O)Cc3c2[nH]c2ccccc32)cc1OC (centres undefined),-13.6
CCCCCCSc1nc2c(c(=O)[nH]c(=O)n2C)n1C,6.8
CC(=O)NCCc1ccc(C(=O)COC(=O)c2cccs2)cc1,77.2*
CC[n+]1cc(-c2ccccc2)nc(N2CCOCC2)n1,-8.5
O=C(O)CCC(=O)Nc1ccc(Br)c(Cl)c1,36.3*
CC(=O)Nc1ccc(NC(=O)c2cc(S(=O)(=O)N3CCCCC3)ccc2C)cc1,-23.4
CCCCCCCCCCCCCCCC[n+]1ccccc1,98.6*
CN(C)Cc1csc(NC(=O)Nc2cccc(Cl)c2)n1,-12.8
COc1ccc(OC)c(-c2oc3ccccc3c(=O)c2O)c1,-75.3
SMILES,CD40 NFkB inh
CSCC[C@@H](C(=O)O)N1Cc2ccccc2C1=O,22.9
c1cncc(-c2ccc(C3[C@@H]4CN(Cc5ccc6c(c5)OCO6)C[C@H]3N4)cc2)c1 (some centres undefined),9.5[25 µM]
C[C@@H]1CN([C@H](C)CO)C(=O)Cc2cc(NS(=O)(=O)c3ccc(F)cc3)ccc2O[C@H]1CN(C)Cc1ccc(C(F)(F)F)cc1,55.7*
CCCCNCc1cc(OCC)c(OCC)cc1Br,3.0
O=C1C[C@@H](c2ccccc2)C(=O)N[C@H](c2ccccc2)C/C=C\C[C@H](c2ccccc2)N1,4.8[25 µM]
CC1(NC(=O)COc2ccccc2-c2ccccc2)CCS(=O)(=O)C1 (centres undefined),0.5
C[C@@H]1CN([C@@H](C)CO)C(=O)Cc2cc(NS(=O)(=O)c3ccc(F)cc3)ccc2O[C@@H]1CN(C)Cc1ccc(C(F)(F)F)cc1,47.2*
O=C(Nc1ccc(C(F)(F)F)cc1)N1[C@@H]2CNC[C@H]1C2c1ccc(-c2cccnc2)cc1 (some centres undefined),-1.4
COc1ccc(-c2ccc3c(c2)[C@H]2[C@H](CCN2C(=O)C2CC2)[C@@H](CO)N3C)cc1,53.1*
O=C(C1CCCC1)N1CC(=O)N2[C@H](CO)[C@H](c3ccc(C#CCc4ccccc4)cc3)[C@H]2C1,66.0*
O=C(Cc1ccc2c(c1)OCO2)NN=Cc1ccc([N+](=O)[O-])o1,95.2*
CC(=O)Nc1ccccc1OCC(=O)c1ccc2c(c1)OCO2,-55.8
CC(=O)NCCc1ccc(C(=O)COC(=O)c2cccn2C)cc1,38.7
COc1ccc(N2CCN(S(=O)(=O)CCNC(=O)COc3ccccc3C)CC2)cc1,-7.4
CC(=O)N1[C@@H]2c3cccc(=O)n3C[C@H]1[C@H](CO)[C@H]2C(=O)NCc1ccc(F)cc1,-11.1[25 µM]
O=C(NCCN1CCOCC1)C1CCN(c2nc3ccccc3o2)CC1,4.7
Cc1ccc(-c2cc(C(=O)N(C)CC(=O)Nc3ccccc3Br)c3ccccc3n2)o1,55.1*
CC1(C)CC(NC(=O)N2c3ccccc3Sc3ccccc32)CC(C)(C)N1,-2.8
C[C@@H]1CN([C@H](C)CO)C(=O)Cc2cc(NS(=O)(=O)c3ccccc3)ccc2O[C@H]1CN(C)Cc1ccc(Cl)c(Cl)c1,42.2
COc1ccc(/C=C\c2nc(=O)c3ccccc3o2)cc1,46.2*
Cc1ccnc(NC(c2cccnc2)c2ccc3cccnc3c2O)c1 (centres undefined),-33.0
O=C(C1CCOCC1)N1CC(=O)N2[C@H](CO)[C@H](c3ccc(C#CCc4ccccc4)cc3)[C@@H]2C1,-10.7[25 µM]
Cn1nc(C(F)(F)F)c(-c2ccccc2)c1NC(=O)c1cccnc1,-10.5
CCOC(=O)c1cc(OC(C)=O)c2ccc(OC)c(OC)c2c1,-22.9
c1coc(-c2nnc(SCc3cn4ccccc4n3)o2)c1,-6.9
SMILES,CD40 NFkB inh
C[C@@H]1CN([C@@H](C)CO)C(=O)c2ccccc2-c2ccccc2CO[C@@H]1CN(C)Cc1ccc(Oc2ccccc2)cc1,61.6*[25 µM]
CN1CCN(C(=O)C[C@H]2CC[C@H]3[C@@H](COC[C@H](O)CN3C(=O)Nc3ccc4c(c3)OCO4)O2)CC1,-39.0[25 µM]
CC1(C)[C@H]2CC[C@]1(C)[C@@H](OC(=O)C[N+]1(C)CCOCC1)C2,-0.3
O=C(CCCn1c(=O)c2sccc2n(Cc2ccc(F)cc2)c1=O)NCc1ccco1,14.7
CC1CCN(S(=O)(=O)c2ccc3c(c2)oc(=O)n3C)CC1,7.6
Clc1ccc(-c2c[nH]c3ccccc23)nn1,-30.2
O=C(Nc1ccccc1)[C@H]1[C@H](CO)[C@H]2Cn3c(cccc3=O)[C@H]2N1Cc1ccccc1Cl,21.6[25 µM]
CC(=O)c1c(C)[nH]c(C(=O)COC(=O)C2CC2)c1C,-6.2
O=C(COC(=O)Cn1cnc2ccccc21)NCc1ccc(F)cc1,-1.2
O=C(C1CCCC1)N1CC(=O)N2[C@H](C1)[C@H](c1ccc(C#CCc3ccccc3)cc1)[C@@H]2CO,23.9
COc1ccc(-c2cc(NC=O)c3ncc(-c4cccc(C(=O)N(C)C)c4)n3c2)cn1,-19.6
CCSc1nc2ccc(C)cc2cc1C#N,-9.6
CCN(CC1COc2ccccc2O1)C(=O)CN1C(=O)NC(C)(c2ccccc2)C1=O (centres undefined),6.3
CCCCOc1ccc(C(=O)NCC(=O)NCC(c2ccco2)N2CCCCC2)cc1 (centres undefined),-4.0
COC(=O)c1ccc(CSc2nnnn2C)o1,6.1
Cc1cccc(-c2ccc([C@@H]3[C@@H](CO)N4C(=O)CN(C(=O)c5ccc6c(c5)OCO6)C[C@H]34)cc2)c1,23.2[25 µM]
COc1cccc(NC(=O)N2CC(=O)N3[C@H](CO)[C@@H](c4ccc(C#CCC5CCCC5)cc4)[C@H]3C2)c1,64.0*[25 µM]
O=C(CCCCC(=O)OC1CCCCC1)OC1CCCCC1,-10.3
CNc1ccc(C(=O)c2ccccc2C(=O)O)cc1[N+](=O)[O-],0.5
O=C1c2ccccc2-c2nc3ccccc3nc21,-117.6
CS(=O)(=O)c1ccc(Cl)c(C(=O)OCC(=O)NC2CCCCCCC2)c1,20.6
O=C(NCCS(=O)(=O)NCCc1ccccc1)c1ccccc1,-3.7
c1ccc(-c2nccc(-c3ccc4c(c3)OCO4)n2)cc1,-88.3
